This is an account of results in publication PMC4336329 (PLoS ONE, 2015).

Hit rate of the full screen: of about 310,000 compounds, about 14,000 (4.5%) showed an effect of 50% or more. Effects have a minus sign here. What follows is part of a selection rich in strong results, with near analogues and random picks from the rest.
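Also: peak tail current of the secondary pulse compared with the same well before compound.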

The target in this test is human ether-à-go-go-related gene (hERG) potassium channel (human, UniProt Q12809). The test can be described thus: primary screen, population patch clamp on CHO cells stably expressing hERG; higher = less effect of the substance.
Sequence of human ether-à-go-go-related gene (hERG) potassium channel (Q12809 whole entry, looked up): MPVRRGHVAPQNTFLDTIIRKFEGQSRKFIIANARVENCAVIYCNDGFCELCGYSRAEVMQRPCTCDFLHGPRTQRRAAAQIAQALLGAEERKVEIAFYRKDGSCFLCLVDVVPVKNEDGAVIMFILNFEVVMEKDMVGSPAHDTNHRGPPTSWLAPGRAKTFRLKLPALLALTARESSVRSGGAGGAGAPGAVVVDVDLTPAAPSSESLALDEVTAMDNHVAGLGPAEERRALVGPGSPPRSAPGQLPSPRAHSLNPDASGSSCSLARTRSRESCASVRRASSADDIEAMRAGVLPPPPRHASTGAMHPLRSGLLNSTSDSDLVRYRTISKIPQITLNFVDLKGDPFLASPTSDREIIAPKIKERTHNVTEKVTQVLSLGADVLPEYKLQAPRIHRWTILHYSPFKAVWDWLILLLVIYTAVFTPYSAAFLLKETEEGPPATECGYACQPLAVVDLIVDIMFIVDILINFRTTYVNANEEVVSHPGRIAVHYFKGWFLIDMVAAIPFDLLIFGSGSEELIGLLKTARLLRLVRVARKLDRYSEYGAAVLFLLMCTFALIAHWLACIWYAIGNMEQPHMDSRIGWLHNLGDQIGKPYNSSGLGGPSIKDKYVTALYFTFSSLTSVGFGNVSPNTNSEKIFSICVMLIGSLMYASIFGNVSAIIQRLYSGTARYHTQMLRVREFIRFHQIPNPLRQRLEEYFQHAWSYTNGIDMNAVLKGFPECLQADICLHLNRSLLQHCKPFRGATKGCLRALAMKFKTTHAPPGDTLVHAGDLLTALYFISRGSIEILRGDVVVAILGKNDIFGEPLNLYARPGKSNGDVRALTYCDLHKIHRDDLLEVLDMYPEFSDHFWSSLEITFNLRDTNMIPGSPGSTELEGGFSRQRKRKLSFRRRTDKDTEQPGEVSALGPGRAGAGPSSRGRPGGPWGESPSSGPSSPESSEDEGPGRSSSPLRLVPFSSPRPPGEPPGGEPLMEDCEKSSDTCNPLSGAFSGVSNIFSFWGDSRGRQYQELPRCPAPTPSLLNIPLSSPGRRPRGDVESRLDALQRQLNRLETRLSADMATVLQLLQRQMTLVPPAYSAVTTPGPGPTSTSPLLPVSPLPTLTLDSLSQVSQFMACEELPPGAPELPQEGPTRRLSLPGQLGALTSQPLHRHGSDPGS
Consider `Cn1cc(S(=O)(=O)N2CCCC2)cc1C(=O)NCCc1ccccc1`, for which the “hERG current change (%, negative = inhibition) at 10uM” value was -2.66%.
Turning to `Cc1ccnc(SCc2cc(=O)c(OC(=O)c3ccco3)co2)n1`, the “hERG current change (%, negative = inhibition) at 10uM” value worked out at 4.97%.
The result for `CSCCOC(=O)c1[nH]c2c(c1C)C(=O)CC(c1ccco1)C2` (centres unmarked) reads -1.18%; that for `O=C(/C=C\c1ccc2c(c1)OCO2)CC1(O)C(=O)Nc2ccccc21` (centres unmarked), -0.111%; that for `CCN(c1ccccc1)S(=O)(=O)c1ccc(C(=O)N(CCCN(C)C)c2nc3c(C)cccc3s2)cc1.Cl`, -34.7%.
As for `COc1ccccc1CCN1CCCC(CN(C)Cc2ccc(OCCO)cc2)C1` (centres unmarked), the figure is -40.8%; as for `CCOc1ccccc1CNC(=O)C1CCC(=O)N1C(C)C` (centres unmarked), 1.56%; as for `COc1ccc(NCc2nnc(SCC(=O)Nc3ccc(OC)cc3OC)o2)cc1`, -9.35%.
The result for `O=C(c1cc2ccccc2oc1=O)N(Cc1ccccc1)C1CCS(=O)(=O)C1` (centres unmarked) reads -12.2%.
In the case of `CCOc1ccc(NC(=S)Nc2ccc(OCc3ccccc3)cc2)cc1`, the “hERG current change (%, negative = inhibition) at 10uM” value was 4.64%.
As for `COC(=O)c1ccc(COC(=O)C(CCSC)NC(=O)COc2ccccc2)cc1` (centres unmarked), the figure is -9.2%; as for `COc1ccc(NC(=O)N2CCC(c3nc4ccccc4[nH]3)CC2)cc1`, 9.26%; as for `CN(C)c1ccc(CNCC2CCCO2)cc1.Cl` (centres unmarked), 10.5%.
The result for `CC[C@H]1CC2CN3CCc4c([nH]c5ccccc45)C(C(=O)OC)(C2)C13.Cl` (some centres unmarked) reads -2.97%.
In the case of `COc1cccc2cc(C(=O)NCCc3ccccc3)oc12`, the “hERG current change (%, negative = inhibition) at 10uM” value is -20.1%.
The result for `Cc1ccc(C)c(NC(=O)C2CCC(C)(C(=O)O)C2(C)C)c1` (centres unmarked) reads -18.4%.
For the compound `CC(=O)c1cc(F)c(N2CCN(C(=O)c3ccco3)CC2)cc1C`, the “hERG current change (%, negative = inhibition) at 10uM” value is recorded as -18.5%.
As for `Cn1nc(-c2ccc(Cl)cc2)c2cc(C(=O)NC3CC3)sc21`, the figure is -1.54%; as for `Cc1ccc2c(c1)N(C(C)C(=O)NCCc1ccccc1)C(=O)CO2` (centres unmarked), 7.21%.
Consider `COCCNC(=O)c1cc(-c2ccccn2)nc2ccc(S(=O)(=O)N3CCC(C)CC3)cc12`, for which the “hERG current change (%, negative = inhibition) at 10uM” value was -61.8%.
As to `O=C(CCc1nc2ccccc2c(=O)[nH]1)N1CCN(c2ccc(F)cc2)CC1`, the “hERG current change (%, negative = inhibition) at 10uM” value is recorded as -68%.
`O=C(CNCC1CCCCC1)Nc1ccc(N2CCCCC2)cc1.O=C(O)C(=O)O`: the “hERG current change (%, negative = inhibition) at 10uM” value came to -17.3%.
As for `COc1ccc(C(=O)NNC(=O)CNC(=O)C2CCCCC2)cc1`, the figure is 14%; as for `COc1ccc(NC(=O)C2CCN(c3cnccn3)CC2)cc1OC`, 15.5%; as for `CCn1c(SCC(=O)Nc2nc3ccc(OC)cc3s2)nnc1-c1ccoc1C`, -32.3%.
As for `CCn1c(=O)cc(OCC(=O)NCCCN2CCC(C)CC2)c2ccccc21`, the figure is -8.39%.
The result for `c1ccc2c(c1)CCCN2Cc1nnnn1CC1CCCO1` (centres unmarked) reads 7.06%.
Consider `CC(CC(=O)O)CC(=O)Nc1cc([N+](=O)[O-])ccc1O` (centres unmarked), for which the “hERG current change (%, negative = inhibition) at 10uM” value is listed as -2.89%.
For the compound `Cc1ccc(CN2CCN(CC(=O)NCc3ccc(Cl)cc3)C2=O)cc1`, the “hERG current change (%, negative = inhibition) at 10uM” value is on record as -50.4%.
As for `O=C(O)CCc1nc2cc(Cl)ccc2n(Cc2ccccc2)c1=O`, the figure is 22.2%; as for `O=C(CCNC(=O)c1ccco1)Nc1ccccc1`, 15%; as for `CC(C)N1CCN(Cc2ccc3nsnc3c2)CC1CCO` (centres unmarked), 8.66%.
As for `O=C1/C(=C\c2ccc(Br)o2)Cc2ccccc21`, the figure is 2.56%.
As for `Cc1ccc(OCC(=O)N2CCN(Cc3ccc([N+](=O)[O-])cc3)CC2)cc1.O=C(O)C(=O)O`, the “hERG current change (%, negative = inhibition) at 10uM” value is listed as -81.2%.
The result for `CCc1cc(C(=O)N/N=C/c2ccc(OC)cc2)c2ccccc2n1` reads -4.27%; that for `Cc1cccc(-n2cnc3c(c2=O)c2nc4ccccc4nc2n3Cc2ccco2)c1`, -63.7%; that for `CC(C(=O)Nc1ncn[nH]1)N1C(=O)c2ccccc2C1=O` (centres unmarked), 17.4%.
The result for `N=c1n(Cc2ccccc2)c2ccccc2n1Cc1ccccc1` reads -62.1%; that for `CC(C)c1ccc(N2CC(C(=O)Nc3nccs3)CC2=O)cc1` (centres unmarked), 1.98%.
As for `O=C(N/N=C/c1c(O)ccc2ccccc12)Nc1ccccc1`, the figure is 16.3%; as for `C=CCn1c(O)c(C(C)=NC2CC2)c(=O)[nH]c1=O`, 9.27%.
Take `O=C(CN1CCN(Cc2ccccc2)CC1)N/N=C/c1cccnc1`: the “hERG current change (%, negative = inhibition) at 10uM” value is given as -12.8%.
The result for `CCCCN(C)CCC(=O)Nc1ccc2c(c1)CCC2.Cl` reads -7.46%; that for `COC(=O)C1=C(C)N(Cc2ccccc2)C(=NCCCCO)N[C@H]1c1ccccc1`, -53.2%.
